TGFb SMAD3 inh = qHTS for Inhibitors of TGF-b | AID 588855, 2011 | Potency, µM (titrated, usually from 46.1 µM), without a hit: at the top dose activity, negative = inhibition, actives largely listed as inhibitors | hit rate 1.2% among 410,000 | HepG2 CAGA-GFP TGF-b/SMAD3 reporter, GFP fluorescence, 18 h; TGF-beta stimulated, 500 pg/mL final; further: on the % scale 0 is the no-effect control and ±100 the full control effect; nearly all actives have a fitted effect of over 65% in size
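Read-out: total well GFP (ex488/em500-530) summed from mean per-cell fluorescence. Cells: HEPG2 CAGA-GFP, 1% FBS DMEM, 18 h at 37 degrees C with 500 pg/mL final TGF-beta. Unstimulated wells served as the full-inhibition control; stimulated DMSO wells = 0%.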
DT40 TDP1 no CPT = qHTS for Inhibitors of human tyrosyl-DNA phosphodiesterase 1 (TDP1): qHTS in cells in absence of CPT | Potency, µM (titrated, usually from 46.2 µM), inactives show at the top dose activity change, negative = growth inhibition, actives largely listed as inhibitors | DT40 Tdp1-/- hTDP1 cells, no CPT, ATP luminescence, 48 h | hit rate 15% among 420,000; further: on the % scale 0 is the no-effect control and ±100 the full control effect; nearly all actives have a fitted effect of over 55% in size
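Compound effects on proliferation are scored in DT40 Tdp1-/-;hTDP1 cells in the absence of CPT. ATP levels (CellTiter-Glo luminescence) are recorded after a ≥48 hr, 37 °C incubation.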
TDP1 cell CPT = qHTS for Inhibitors of human tyrosyl-DNA phosphodiesterase 1 (TDP1): qHTS in cells in presence of CPT; chicken DT40 Tdp1-/-;hTDP1 cells + 20 nM CPT, ATP luminescence, 48 h; Potency, µM (doses to about 46.2 µM), without a hit: top-dose activity change, negative = growth inhibition, hits mostly inhibitors; hit rate 12% among 420,000; AID 686979, 2013; further: on the % scale 0 is the no-effect control and ±100 the full control effect; nearly all actives have a fitted effect of over 55% in size
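Cell growth measured by CellTiter-Glo luminescence after a minimum 48 h, 37 C compound exposure with 20 nM CPT in Tdp1-knockout DT40 cells stably expressing hTDP1, seeded 400/well; qHTS titration format.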
HT1080-NT tox = qHTS for induction of synthetic lethality in tumor cells producing 2HG: qHTS for the HT-1080-NT fibrosarcoma cell line; HT-1080-NT fibrosarcoma viability, CellTiter-Glo ATP luminescence, 48 h; hit rate 1.6% among 360,000; Potency, µM (top dose mostly 46.1 µM), for the others: top-dose activity, negative = less viability, most hits filed as cytotoxic;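 further: NT is the 2HG producing partner of a matched IDH1 knockdown line; 0% = DMSO-treated cells and -100% = media-only wells without cells; nearly all actives have a fitted effect of over 55% in size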
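Toxicity toward the 2HG-producing NT line was scored as %Activity, normalised to DMSO and no-cell wells, from CellTiter-Glo luminescence after 48 hours' treatment.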
HepG2 viability = qHTS for Inhibitors of TGF-b: Cytotox Counterscreen; hit rate 0.76% among 410,000; AID 588856, 2011; Potency, µM (highest dose often 46.1 µM), inactives show at the highest dose activity change, negative = cytotoxicity, usual class: cytotoxic; HepG2 CAGA-GFP viability, ATP luminescence, 18 h
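CellTiter-Glo luminescence gave cytotoxicity after 18 hours at 37 degrees C. The cells were HepG2 CAGA-GFP in 1% FBS DMEM, stimulated with 500 pg/mL TGF-beta after compound addition. %Activity was normalised to no-cell wells (complete cell-killing) and DMSO (no toxicity), and curves were fitted and classified.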
HT1080 IDH1KD tx = qHTS for induction of synthetic lethality in tumor cells producing 2HG: qHTS for the HT-1080-IDH1KD cell line. HT-1080 IDH1 knockdown viability, ATP luminescence, 48 h. Potency, µM (top dose mostly 46.1 µM), for inactives: at the highest dose activity, negative = toxicity, actives largely listed as cytotoxic. hit rate 2% among 360,000. AID 686971, 2013;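 further: 0% = DMSO wells and -100% = cell-free medium wells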
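HT-1080-IDH1KD cells (IDH1 knocked down), 750/well in RPMI with 5% FBS, treated with compound 48 h at 37 degrees C. Viability by CellTiter-Glo luminescence, normalised to DMSO and no-cell wells; concentration-response curves classed.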
* = called active by the depositor; u = inconclusive; x = not tested or not shown; [ ] = another dose, or the depositor's remark. An excerpt weighted towards active compounds, which were near 17% of everything screened. The call rests on the fitted dose curve; in most records, active means well fitted curve in the direction sought with a large enough effect; inconclusive means small, poorly fitted or top-dose-only effect, or another doubt; inactive means no such curve, though single readings can be large; an effect the other way counts as inactive or inconclusive. Potency means the concentration at half of the fitted maximal effect.

SMILES | TGFb SMAD3 inh | DT40 TDP1 no CPT | TDP1 cell CPT | HT1080-NT tox | HepG2 viability | HT1080 IDH1KD tx
CC(C)(C)c1nnc(NC(=O)c2ccc3c(c2)OCO3)s1 | 0% | u | u | 17% | -2% | 6%
Cc1ccc2cc(C#N)c(N3CCCN(S(=O)(=O)c4ccccc4)CC3)nc2c1C | 10% | -13% | -9% | -6% | -24% | -16%
Cc1cc(C(=O)NCc2nc(-c3ccccc3NC(=O)C3CCCO3)oc2C)nc(C)n1 (stereo unspecified) | x | -30% | 8% | x | x | x
COc1ccc(S(=O)(=O)N(C)C[C@H]2Oc3c(NS(=O)(=O)c4cn(C)cn4)cccc3C(=O)N([C@H](C)CO)C[C@@H]2C)cc1 | u | 3% | 20% | 2% | -4% | 13%
CC(=O)N1c2ccccc2CC1C(=O)N1CCN(c2ccccc2)CC1 (stereo unspecified) | 8% | -14% | -2% | x | 4% | x
CCn1c(=S)sc2c(=O)n(CC(=O)Nc3ccc(Cl)cc3)c(C)nc21 | -1% | -8% | u | -1% | -15% | 6%
COc1cccc(-c2sc3ccc(OC)cc3c2C#CCCO)c1 | -12% | u | 26µM* | -14% | -10% | -17%
CN(Cc1ccco1)c1ncncc1-c1cccnc1 | x | -4% | -9% | x | x | x
CC1CC(C)CN(CCOCCSc2ccccc2)C1 (stereo unspecified) | 7% | 16µM* | u | 0% | -6% | 6%
COc1ccc(/C=C/c2nc3cc(-c4ccccc4)ccc3o2)cc1O | -34% | 9.2µM* | 9.2µM* | u | -88% | u
CN(C(=O)c1ccc2c(c1)N(Cc1ccc(F)cc1)C(=O)c1ccccc1S2(=O)=O)C1CCCCC1 | u | 16µM* | 23µM* | x | -21% | x
C=CCOC(=O)C1=C[C@H](c2coc3ccccc3c2=O)C[C@H](OCCCCO)O1 | 4% | -16% | -23% | 6% | -1% | 7%
COC(=O)c1ccc(CN2CCC3(CCC(CNC(=O)c4ccccc4)O3)CC2)cc1 (stereo unspecified) | x | -25% | -1%[9.04 µM] | x | x | x
CC(C)=CCC[C@H](C)CC1Cc2[nH]c(=S)[nH]c(=O)c2C(c2ccc(Cl)cc2)O1 (stereo partly specified) | x | u | u | u | x | 16µM*
CCSc1ccc(-c2cc(NC=O)c3ncc(-c4cccc(C(=O)NCCN(C)C)c4)n3c2)cc1 | u | 3.3µM* | 4.6µM* | 18µM* | -91% | u
CCOC(=O)C1=C[C@@H](C(C)C)N(S(=O)(=O)c2ccc(C)cc2)[C@H]1c1ccc(C(F)(F)F)cc1 | u | 12µM* | u | -14% | -44% | -19%
Cc1cc2cc(CN(Cc3cccs3)C(c3nnnn3C(C)(C)C)C(C)C)c3nnnn3c2cc1C (stereo unspecified) | 19% | 9.2µM* | 15µM* | 3% | 8% | 2%
C/C(=N\Nc1ccccc1)c1c(O)cc(C)oc1=O | 3% | 10% | 0% | u | -9% | 12µM*
CCN(CC)Cc1cc(Nc2c3ccccc3nc3c4ccccc4n(C)c23)cc(CN(CC)CC)c1O | -30% | 5.8µM* | 2.6µM* | 18µM* | -57% | u
O=C(N/N=C/C(Br)=C/c1ccccc1)c1cccs1 | 9% | 18µM* | 16µM* | -23% | 1% | u
CCN(CC)CCCN(Cc1cc2cc3c(cc2[nH]c1=O)OCO3)C(=S)Nc1ccc(OC)cc1 | 11% | 29µM* | -28% | 3% | -22% | -14%
Cc1ccc([N+](=O)[O-])cc1NC(=O)c1ccc2c(c1)OCO2 | -13% | 3% | 11% | 14% | 1% | 1%
CN(C)c1ccc(C(=O)N/N=C/c2cc(Br)cc(Br)c2O)cc1 | u | 12µM* | 6.5µM* | u | -32% | u
O=C(NCCC1=CCCCC1)c1coc(=O)c(Br)c1 | u | 0.37µM* | 0.12µM* | 7.3µM* | -87% | 18µM*
COc1ccc(C(=O)COC(=O)CCN=C2NS(=O)(=O)c3ccccc32)cc1OC | 0% | 4% | 10% | 8% | -6% | 10%
SMILES | TGFb SMAD3 inh | DT40 TDP1 no CPT | TDP1 cell CPT | HT1080-NT tox | HepG2 viability | HT1080 IDH1KD tx
CCC(C)Nc1nc2c(c(=O)[nH]c(=O)n2C)n1Cc1ccc(F)cc1 (stereo unspecified) | -27% | u | -10% | x | -22% | x
CCc1c(C)c2ccccc2[nH]c1=O | 11% | u | -23% | x | -4% | x
CC(C)Cn1c(-c2ccc(Br)o2)n[nH]c1=S | 10% | u | -1% | 8% | 21% | 7%
Cc1ccccc1C(=O)N1CCN=C1SCc1ccc([N+](=O)[O-])cc1 | 4% | u | -26% | 1% | -19% | -17%
O=C(NCCN1CCOCC1)C1(C(F)(F)F)C/C(=C\CCO)CCCO1 (stereo unspecified) | 3% | x | x | x | -17% | x
CCCCOc1ccc(C(=O)Nc2ccncc2)cc1 | -26% | 2.6µM* | 5.2µM* | -18% | -33% | -15%
COc1ccc(C(=O)N2CCCCCC2)cc1OC1CCN(C(C)=O)CC1 | 1% | -6% | 6% | 1% | -3% | 0%
O=C1[C@@H]2Cc3c([nH]c4ccccc34)C(c3ccccc3)N2C(=O)CN1C1CC1 (stereo partly specified) | -9% | u | u | -5% | -15% | -6%
CC(=O)C1=CN(Cc2ccccc2)CCC1=O | -1% | -8% | -1% | 7% | -3% | 0%
NCCCCCCCCCCNS(=O)(=O)c1cccc2c(Cl)cccc12 | u | 13µM* | u | x | -102% | x
COc1ccc(C(=O)N/C(=C/c2cccs2)c2nc3ccccc3[nH]2)cc1OC | -18% | u | u | 5% | -15% | -2%
O=C(COc1ccccc1Cl)Nc1cccc(S(=O)(=O)NC2=NCCCCC2)c1 | 1% | u | u | -9% | 0% | -19%
O=c1cc(CN2CCN(Cc3ccccc3)CC2)c2cc3c(cc2o1)CCC3 | 16% | 18µM* | u | -2% | -8% | 2%

Source: PubChem BioAssay (National Center for Advancing Translational Sciences (NCATS))
